# An excerpt weighted towards active compounds, which were near 3.4% of everything screened.
# TEAD-YAP block: TEAD-YAP interaction inhibition; inhibition, % at 9.12 µM; actives 1.4% (n = 640,000); AID 1259422; HEK-TIYL cells, TEAD-Gal4/YAP UAS-luciferase luminescence; in the data active = inhibition above about 32%
# GPR151 activ: human GPR151 activation; Q8TDV0; PathHunter beta-arrestin GPR151 cells, luminescence; activation, % at 11.2 µM; actives 1% (n = 650,000); AID 1508602; in the data active = activation above about 4.9%
# MITF primary: blocks human microphthalmia-associated transcription factor. AlphaScreen MITF homodimerization, bead proximity signal. inhibition, % at 2.6 µM. actives 0.91% (n = 650,000); in the data active = inhibition above about 50%
# Target sequence (O75030 whole entry, looked up): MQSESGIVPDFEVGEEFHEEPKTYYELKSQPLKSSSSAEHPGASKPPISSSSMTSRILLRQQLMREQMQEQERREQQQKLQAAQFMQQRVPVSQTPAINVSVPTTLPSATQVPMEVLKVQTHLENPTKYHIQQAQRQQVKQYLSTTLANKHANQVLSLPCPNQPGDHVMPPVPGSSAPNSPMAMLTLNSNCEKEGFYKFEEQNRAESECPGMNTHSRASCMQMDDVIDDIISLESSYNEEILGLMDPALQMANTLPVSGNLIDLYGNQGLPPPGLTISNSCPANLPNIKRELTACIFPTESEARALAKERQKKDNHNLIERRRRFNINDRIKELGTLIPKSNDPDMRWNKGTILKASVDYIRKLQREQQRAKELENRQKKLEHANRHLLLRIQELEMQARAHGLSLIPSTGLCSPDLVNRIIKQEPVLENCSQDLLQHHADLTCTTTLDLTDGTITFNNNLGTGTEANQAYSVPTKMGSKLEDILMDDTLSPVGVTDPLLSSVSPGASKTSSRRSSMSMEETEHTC
# FBW7 activator: human FBW7 E3 ligase activation, primary screen; Q969H0; actives 0.13% (n = 650,000); normalized activity (activation), % at 26.1 µM; AlphaScreen FBW7–phospho-cyclin E peptide binding, activator screen; AID 1259310; in the data active = normalized activity above about 1.9%;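 note: purified mutant Fbw7 with reduced substrate affinity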
# Numbers stand for hits; n = inactive.
SMILES,TEAD-YAP block,GPR151 activ,MITF primary,FBW7 activator
O=c1c(-c2cnn(-c3ccccc3)c2)coc2cc(O)ccc12,33.0,n,n,n
Clc1ccc(Nc2ncnc3c2cnn3-c2ccccc2)cc1,n,n,n,n
CCCCCOc1ccc(CSCCN)cc1,65.2,n,n,n
O=C(O)c1cccc(NC(=S)N/N=C/c2cccc(O)c2)c1,n,n,n,n
Nc1ccc2nc(-c3ccc([N+](=O)[O-])cc3)[nH]c2c1,n,n,n,n
CCCCc1ccc(NC(=O)COc2ccc(Cl)c(C)c2)cc1,n,n,n,n
CCOC(=O)N1CCc2c(sc3c2C(=O)NC(/C=C\c2ccccc2)N3)C1 (centres undefined),51,n,n,n
O=C(CCCCCn1c(=S)[nH]c2cc3c(cc2c1=O)OCO3)NCc1ccccn1,n,n,n,n
Cc1ccc(NC2=NCC(=O)N2C2CCCC2)cc1,56,n,n,n
Cc1cc(C(=O)N/N=C/c2ccc(OC(F)F)cc2)c2ccccc2n1,54.5,n,n,n
OC1CCN(Cc2cccc(F)c2)CC1,n,n,n,n
CC(=O)c1ccccc1-c1ccc2c(-c3ccc(N4CCNCC4)cc3)[nH]nc2n1,n,n,n,n
CCC(=O)NC(c1ccc(Cl)cc1)c1cc(Cl)c2cccnc2c1O (centres undefined),n,n,n,n
C=CCOc1ccc(C2Oc3nc(SC)nnc3-c3ccccc3N2C(=O)CC)cc1 (centres undefined),n,n,n,n
O=C(Cn1ncc2c1-c1ccccc1OC2)NCc1ccccc1Cl,n,n,n,n
O=C(O)C1CCCCC1C(=O)Nc1ccc2c(c1)OCCO2 (centres undefined),62,n,n,n
CC1Cc2cc(-c3csc(NC(=O)Cc4cccs4)n3)ccc2N1S(C)(=O)=O (centres undefined),57,n,n,n
O=c1cc(-c2ccccc2)nc2nn[nH]n12,n,n,n,n
O=C(C1CC12CCN(C1CCSCC1)CC2)N1CCN(Cc2cccs2)CC1 (centres undefined),n,n,n,n
CCOC(=O)c1c(C)[nH]c(C(=O)N/N=C\c2ccccc2O)c1C,35,n,n,n
CCC(C)NC(=O)CN1C(=O)COc2ccc(S(=O)(=O)N3CCC(C)CC3)cc21 (centres undefined),n,n,n,n
O=C(NCCCN1CCOCC1)C(Cc1ccccc1)NS(=O)(=O)c1ccc(Cl)cc1 (centres undefined),n,n,n,2.4
Cc1ccccc1CSc1nc2[nH]ncc2c(=O)[nH]1,n,n,n,n
CCOc1cc2c(cc1OCC)C1C(C(=O)N(CC)CC)c3ccccc3C(=O)N1CC2 (centres undefined),32,n,n,n
CNC(=O)/C(C#N)=C\c1cc(C)n(-c2ccc(Br)cc2)c1C,32,n,n,n
SMILES,TEAD-YAP block,GPR151 activ,MITF primary,FBW7 activator
CC1=CC(C)(C)N2C(=O)C(=O)c3cc(OC(=O)COc4ccccc4)cc1c32,62,n,n,n
Cc1cc(NCc2cccc(C(F)(F)F)c2)nc(N2CCCC2CO)n1 (centres undefined),42,n,n,n
CC1=C(C(=O)Nc2cccc(F)c2)C(c2ccsc2)C2=C(CC(C)(C)CC2=O)N1 (centres undefined),54,n,n,n
C=CCNCCCOc1ccc(C)cc1[N+](=O)[O-],n,n,n,n
CCCC1(C2CCN(Cc3ccc(O)c(Cl)c3)CC2)NC(=O)N(CC2CCCO2)C1=O (centres undefined),n,n,n,n
Cc1ccc(C(=O)Nc2ccc(O)cc2C(=O)O)cc1[N+](=O)[O-],n,n,80,n
Cc1cccc2cc(CN(Cc3ccco3)C(=O)C(F)(F)F)c(=O)[nH]c12,61,n,n,n
O=C(/C=C\Nc1ccccc1[N+](=O)[O-])c1ccc(F)cc1,43,n,n,n
CN1CCCN(C(=O)C2CC23CCN(Cc2cccc(F)c2)CC3)CC1 (centres undefined),n,n,n,n
Clc1ccccc1/C=C/c1nc(-c2ccccn2)no1,85,n,n,n
CCOc1ccc(C2Oc3ccc(Br)cc3C=C2[N+](=O)[O-])cc1OCC (centres undefined),41,n,n,n
O=C(NCc1ccccc1)c1csc(Nc2ccc3ncccc3c2)n1,n,n,n,n
c1ccc2[nH]c(CNc3nc(Nc4ccc(N5CCOCC5)cc4)nc4c3ncn4C3CCCCC3)nc2c1,n,n,n,n
Cc1cc(C)n(CCCNCC(O)COc2ccc(-c3ccccc3)cc2)n1 (centres undefined),n,n,n,n
COc1ccc(C2C(C#N)=C(N)Oc3c2sc2ccccc32)cc1[N+](=O)[O-] (centres undefined),n,n,n,n
c1ccc(N=C2NN=C(c3ccccc3)CS2)cc1,n,n,n,n
CCN(CC)Cc1cc(Cl)c2cccnc2c1O,74,n,55,n
CCCC(=O)NC(c1ccc(OC)cc1)c1c(O)ccc2ccccc12 (centres undefined),44,n,n,n
Cc1ccc(Nc2cc(C)nn2-c2nc(C)cc(=O)[nH]2)cc1,58,n,n,n
CN(C(=O)c1cccc2ncccc12)c1nc2c(s1)CCc1occc1-2,n,n,n,7.5
O=c1c2sc(=S)n(Cc3ccco3)c2nc(SCc2ccc(F)cc2Cl)n1-c1ccc(F)cc1,n,n,n,n
Cc1cc(/C=C(\C#N)C(=O)N2CCOCC2)c(C)n1-c1ccccc1,71,n,n,n
CCn1c(=NC(=O)c2ccco2)sc2cccc(F)c21,n,n,n,n
FC(F)(F)c1cccc(CNc2ncnc3nc(-c4csc5ccccc45)[nH]c23)c1,n,n,n,n
O=C1NC(=O)N(c2cccc(Cl)c2)C(=O)/C1=C/c1ccc([N+](=O)[O-])o1,n,n,75,n
SMILES,TEAD-YAP block,GPR151 activ,MITF primary,FBW7 activator
CN(C)c1ccc(/C=C(\NC(=O)c2ccccc2F)C(=O)Nc2ccc(F)c(Cl)c2)cc1,n,n,60.5,n
CCOC(=O)Cc1csc(/N=C/c2nc(-c3ccc(Cl)cc3)oc2O)n1,n,n,n,n
COc1ccc(C(=O)Nc2cc(C)cn(Cc3c(F)cccc3Cl)c2=O)cc1,n,n,n,n
Cc1c(Cc2ccccc2)c(N2CCN(Cc3ccccc3)CC2)n2c(nc3ccccc32)c1C#N,n,n,n,2.0
CCn1c(-c2ccc(OC)cc2)csc1=Nc1ccc(NC(C)=O)cc1,65,n,n,n
FC(F)(F)c1cc(Nc2nccc(-c3cncc(N4CCOCC4)c3)n2)ccc1Cl,n,n,n,n
CCCCNC(=O)c1c(O)nc2c(C)cccn2c1=O,n,n,n,n
CCNc1nc(NCC)n2c(SCC(=O)Nc3cccc(Cl)c3C)nnc2n1,n,n,76,n
O=C(COc1ccccc1-c1ccccc1)N/N=C/c1ccncc1,51.7,n,n,n
COc1ccc(C(=O)c2ccc(Cl)c([N+](=O)[O-])c2)cc1,62,n,n,n
CCOc1ccc(Cl)cc1C1C2=C(CC(C)(C)CC2=O)N(C)C2=C1C(=O)CC(C)(C)C2,n,n,n,n
COC(=O)c1ccc(Nc2ncnc3c2cnn3-c2ccc(C)cc2C)cc1,n,n,n,n
CCCCOc1ccc(C(=O)SC2CCC3(C)C(=CCC4C3CCC3(C)C(C(C)CCCC(C)C)CCC43)C2)cc1 (centres undefined),n,n,n,n
O=C(Nc1ccc(S(=O)(=O)N2CCCCC2)cc1)c1ccc(CN2CCc3ccccc3C2)cc1,65,n,n,n
CC(C)(C)NC(=O)C[n+]1cccc(C(N)=O)c1,n,n,n,n
COc1ccc(-c2csc(NC(=O)c3cc(Cl)ccc3[N+](=O)[O-])n2)cc1C,53,n,n,n
Cc1c(C)c(O)c(C(CC(=O)N2CCOCC2)c2ccccc2)c(C)c1O (centres undefined),n,n,n,n

# Screening results as filed in PubChem BioAssay.
